Bioassay records (PubChem)
Hits are enriched below; roughly 3.4% of the tested compounds scored in any of these assays.
HIF-2a block = blocks HIF-2a reporter activity; 786-0 RCC cells HIF-2a reporter, luciferase luminescence, overnight; inhibition, % at 18.8 µM; 360,000 compounds, 0.72% hits; AID 624352;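 active = inhibition of the luminescence signal of 40% or more relative to plate controls, in a single-dose primary screen at 18.75 µM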
MITF TRPM1 inh = inhibitors of MITF-driven TRPM1 promoter in melanoma cells | 330,000 compounds, 0.83% hits | inhibition, % at 12.5 µM | SK-MEL-5 TRPM1 promoter luciferase, 24 h;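 active = mean inhibition across replicates of 60% or more, whatever share of single replicates reaches that level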
TROY NFkB inh = blocks TROY-dependent signaling in reporter cells; Q293 LMP1-TROYcd NF-kB luciferase reporter, 4 h; inhibition, % at 10 µM; 360,000 compounds, 0.98% hits; AID 1347056;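 active = compounds whose plate-normalised and pattern-corrected inhibition of the luciferase reporter signal at the single screening dose is 50% or more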
LMP1 NFkB inh = Epstein-Barr LMP1 NF-kappaB reporter inhibition. inhibition, % at 12.5 µM. 350,000 compounds, 0.69% hits. AID 504558. LMP1-induced NF-kappaB luciferase reporter cells, luminescence; in the data active = inhibition above about 41%
Shn3 inh set2 = Schnurri-3 reporter inhibition in Clone20 osteoblasts; inhibition, % at 12.5 µM; Clone20 osteoblast Shn3 3'UTR firefly luciferase, 24 h; 360,000 compounds, 0.52% hits;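 active = mean inhibition of at least 75% with every replicate also reaching 75%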
TWEAK-Fn14 inh = TWEAK-Fn14 signaling inhibition; TWEAK-stimulated Fn14 reporter cells, luciferase luminescence, 8 h; inhibition, % at 10 µM; 360,000 compounds, 2% hits; in the data active = inhibition above about 50%
A number is an active result; i = inactive; ? = inconclusive; nt = no result given; ! = not active in a repeat.

SMILES	HIF-2a block	MITF TRPM1 inh	TROY NFkB inh	LMP1 NFkB inh	Shn3 inh set2	TWEAK-Fn14 inh
CCOC(=O)c1sc(NC(=O)c2ccc(S(=O)(=O)N3CCCCCC3)cc2)nc1-c1ccccc1	i	i	i	i	i	76.8
COc1ccc(C(CNC(=O)c2cccc(S(=O)(=O)Nc3ccc(F)cc3)c2)N2CCOCC2)cc1 (stereo unspecified)	i	i	i	i	i	i
COc1ccc(C)cc1NC(=O)CSc1nc2ccccc2nc1N1CCCC1	i	i	i	i	i	i
COC(=O)c1cccc(NC(=O)CSc2nnc(-c3ccco3)o2)c1	i	i	i	i	i	i
COc1cc(/C=N/NC(=O)c2cc(C34CC5CC(CC(C5)C3)C4)[nH]n2)ccc1O	i	i	i	81.1	i	i
O=C(NCc1ccccc1)C(=O)Nc1nc(C23CC4CC(CC(C4)C2)C3)cs1	i	i	i	i	i	i
CN(C)c1ccc(NC(=O)Nc2ccc3c(c2)c(=O)n(C)n3Cc2ccc(Cl)cc2)cc1	i	nt	i	nt	i	i
COc1ccc(CNC(=O)/C=C/[C@H]2O[C@@H](n3ccc(=O)[nH]c3=O)[C@H](O)[C@@H]2O)cc1	i	nt	i	nt	i	i
C(#Cc1ccccc1)C[N+]1(CC#Cc2ccccc2)CCCCC1	i	i	i	i	86.0	i
Cc1cc(NC(=O)CSc2cn(CCNC(=O)c3ccc(Cl)cc3)c3ccccc23)no1	i	i	71	i	i	67
CC[C@]12c3[nH]c4cc(CCC(=O)N(C)C)ccc4c3CCN1C(=O)[C@@H](CC(=O)NC/C=C(\C)CCC=C(C)C)C[C@@H]2C(=O)N1CCN(C(=O)c2ccco2)CC1	i	i	i	i	87	i
O=C1C=C(c2c(O)ccc3ccccc23)c2ccccc2C1=O	84	?	i	i	96	102
CCCS(=O)(=O)Nc1ccc(N2CCCCC2)c(S(=O)(=O)Nc2ccccc2OC)c1	i	i	i	i	i	i
O=C(Cc1ccccc1F)Nc1nc(-c2ccc(F)cc2)cs1	i	i	57.6	i	i	51.6
CCOc1ccc(NC(=O)CSc2nnc(NC(=O)C3CC3)s2)cc1	i	i	i	i	i	i
CC(C)CCn1cnc2c(sc3nc4c(cc32)CSC(C)(C)C4)c1=O	i	i	66.9	i	i	68.2
CCN1CCN(c2c(Cl)cccc2NC(=O)c2ccc([N+](=O)[O-])o2)CC1	i	101.7	i	i	i	i
COc1ccc(/C=C\C(=O)O[C@@H]2C(O)C(O[C@@H]3OC(C)[C@H](O[C@@H]4OCC(O[C@H]5O[C@H](CO)[C@@H](O)C(O)C5O)C(O)C4O)C(O)C3O)[C@H](OC(=O)[C@]34CCC(C)(C)C[C@@H]3C3=CCC5[C@@]6(C)CC(O)C(O[C@@H]7OC(CO)C(O)[C@H](O)[C@H]7O)[C@@](C)(C(=O)O)C6CC[C@@]5(C)[C@]3(CO)CC4)O[C@H]2C)cc1 (stereo partly specified)	i	68.1	i	i	i	i
Cn1/c(=N/NC(=O)c2ccccc2Br)sc2ccccc21	i	i	i	49	i	i
Cc1cccc(S(=O)(=O)Nc2ccc3c(c2)OCCO3)c1	i	i	i	i	i	i
COc1cc(OC)c2c(-c3cccc(-c4cccc(C)c4)c3)cc(=O)oc2c1	i	i	i	i	i	i
O=C(Nc1ccccc1)c1c(F)c(F)c(F)c(F)c1F	i	i	i	i	i	i
O=C(Nc1ccccc1)c1nc[nH]c1C(=O)NCCCCCCNC(=O)c1[nH]cnc1C(=O)Nc1ccccc1	i	i	i	i	i	68.5
CCN(Cc1ccccc1)C(=O)Cc1c[nH]c2ccccc12	i	i	i	i	i	i
NS(=O)(=O)c1ccc(CNC(=S)NC2CCCCC2)cc1	i	i	i	i	i	i
SMILES	HIF-2a block	MITF TRPM1 inh	TROY NFkB inh	LMP1 NFkB inh	Shn3 inh set2	TWEAK-Fn14 inh
NC(=S)N/N=C/c1ccccc1OCCSc1ccc(Cl)cc1	i	i	i	i	i	60.6
Cc1c(C(=O)NCc2ccc(Cl)c(Cl)c2)sc(=O)n1Cc1ccc(S(C)(=O)=O)cc1	i	nt	i	nt	i	52.9
CCc1ccc2[nH]c(=O)c(C(c3nnnn3CCOC)N3CCN(c4ccccc4F)CC3)cc2c1 (stereo unspecified)	i	i	53.1	i	i	i
CC1CCc2[nH]c3ccc(C(=O)N(C)CC(=O)Nc4ccccc4C(F)(F)F)cc3c2C1 (stereo unspecified)	i	i	i	i	i	i
CCN(CC)C(=O)C1=C(C)N(CCCN2CCCC2=O)C(=O)C(CC(=O)NCCCN(C)C)C1 (stereo unspecified)	i	nt	i	i	i	i
COc1ccccc1C(=O)Nc1nc2cc3c(cc2s1)OCCO3	i	i	i	i	i	i
Cn1nc(C(C)(C)C)cc1C(=O)N1CCCCC1c1cc(C(=O)Nc2cccc3c2CCCC3)no1 (stereo unspecified)	i	nt	i	nt	81	i
CC(C)NC(=O)C1(C)CN(S(C)(=O)=O)CC(=O)N1C1CCN(Cc2ccccc2)CC1 (stereo unspecified)	i	nt	nt	nt	nt	nt
CC(Oc1ccc(Br)cc1)c1nc2c3ccccc3nc(=S)n2[nH]1 (stereo unspecified)	i	i	i	i	i	i
CN(C)c1cccc2c(S(=O)(=O)Nc3ccccn3)cccc12	i	i	62	i	i	84
COc1ccc(-c2csc(NC(=O)C3CCN(c4ncnc5sc(C)c(C)c45)CC3)n2)cc1OC	i	86	70	i	96	102
CC12CCC(O)CC1=CCC1C2CCC2(C)c3[nH]ncc3CC12 (stereo unspecified)	i	i	51.0	i	i	i
CCCCCCCCCCCCCCCC[n+]1ccccc1	93	82	52!	i	97	77!
COc1ccc(S(=O)(=O)N2CCCCCC2)cc1C(=O)OCc1cccc(OC)c1OC	i	i	i	46	i	i
CCOCc1c(C(=O)Nc2ccccc2N2CCN(C)CC2)oc2ccccc12	i	i	i	i	i	i
c1ccc2sc(-c3ccc4c(c3)OCO4)nc2c1	i	i	i	i	i	74
CCCC(C)c1nnc(NC(=O)CCS(=O)(=O)c2ccccc2)s1 (stereo unspecified)	i	i	i	i	i	57
Cn1c(=O)c2ncn(CC(=O)O)c2n(C)c1=O	i	i	52.4	?	i	i
COc1ccc(CC(=O)N/N=C/c2cccnc2)cc1OC	i	i	i	i	i	i
CCN(CC)c1ccc(/C=N/NC(=O)c2ccccn2)cc1	i	i	i	i	nt	i
CCCn1c(C)cc(C(=O)COC(=O)c2nccnc2N)c1C	i	i	56	i	i	72
CCN(CC)CCNc1ccnc2cc(Cl)ccc12	i	i	i	i	i	i
COc1ccc(C(=O)C=Cc2ccc(OCc3ccccc3)c(OC)c2)cc1OC	i	nt	i	i	i	i
CC(C)(C)NC(=O)C(c1ccc(F)cc1)N(Cc1ccco1)C(=O)CCC(=O)Nc1nccs1 (stereo unspecified)	i	i	i	i	i	i
CCCC[n+]1ccn(C2=C([O-])c3ccccc3C(=O)/C2=N\S(=O)(=O)c2ccc(Cl)cc2)c1	i	i	i	i	i	i
Cc1onc(-c2ccccc2)c1C(=O)n1nnc2ccccc21	i	i	i	i	i	i
C/C(=N\Nc1ccc(F)cc1F)c1ccc(N2CCOCC2)cc1	i	i	i	i	i	i
